TDP1 cell noCPT = qHTS for Inhibitors of human tyrosyl-DNA phosphodiesterase 1 (TDP1): qHTS in cells in absence of CPT. DT40 Tdp1-/- hTDP1 cells, no CPT, ATP luminescence, 48 h. Potency, µM (titrated, usually from 46.2 µM), most hits filed as inhibitors. hit rate 15% among 420,000. AID 686978, 2013; note: nearly all actives have a fitted effect of over 55% in size
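Readout: luminescence from CellTiter-Glo after 30 min in the dark at RT. Cells: DT40 Tdp1-/- with stable hTDP1, 400/well. Exposure: compounds alone, ≥48 hr, 37 °C.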
KB-3-1 tox = kills parental KB-3-1 adenocarcinoma cells | KB-3-1 viability, CellTiter-Glo ATP luminescence, 72 h | Potency, µM (series often up to 46.1 µM), usual class: cytotoxic | hit rate 1.4% among 400,000; note: nearly all actives have a fitted effect of over 60% in size
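Parental KB-3-1 viability, qHTS format: 72 h compound exposure, 37 °C; CellTiter-Glo; media-only wells and DMSO plates as controls; concentration-effect fits on corrected data.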
HT1080 IDH1KD tx = kills HT-1080 cells with IDH1 knockdown | Potency, µM (highest dose often 46.1 µM), most hits filed as cytotoxic | HT-1080 IDH1 knockdown viability, ATP luminescence, 48 h | hit rate 2% among 360,000
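Knockdown cells (IDH1KD HT-1080) received compounds 2 h after plating at 750 cells/well and were kept 48 h at 37 °C in 5% FBS RPMI. A CellTiter-Glo luminescence read gave % activity for curve fitting.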
DT40 TDP1 CPT = growth inhibition of DT40 Tdp1-/-;hTDP1 cells with camptothecin (screen for TDP1 inhibitors); Potency, µM (titrated, usually from 46.2 µM), most hits filed as inhibitors; chicken DT40 Tdp1-/-;hTDP1 cells + 20 nM CPT, ATP luminescence, 48 h; hit rate 12% among 420,000; note: nearly all actives have a fitted effect of over 55% in size
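Chicken DT40 Tdp1-/- cells stably complemented with human TDP1 were seeded at 400 cells/well in medium containing 20 nM camptothecin, exposed to pin-transferred compounds, and grown at 37 °C for at least 48 hr. Viability was read as ATP luminescence.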
KB-V1 MDR tox = kills drug-selected multidrug resistant KB-V1 cells; KB-V1 MDR cells viability, CellTiter-Glo, 72 h; Potency, µM (series often up to 46.1 µM), actives largely listed as cytotoxic; hit rate 3.4% among 400,000; AID 1347076; note: nearly all actives have a fitted effect of over 60% in size
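Cells of the MDR subline KB-V1 are plated, dosed with compound at multiple concentrations, and incubated 72 h at 37 degrees C; CellTiter-Glo is then added and luminescence read after 10 min.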
HT1080-NT tox = kills 2HG-producing HT-1080-NT fibrosarcoma cells | HT-1080-NT fibrosarcoma viability, CellTiter-Glo ATP luminescence, 48 h | Potency, µM (titrated, usually from 46.1 µM), hits mostly cytotoxic | hit rate 1.6% among 360,000 | AID 686970;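 note: NT is the 2HG producing partner of a matched IDH1 knockdown line; nearly all actives have a fitted effect of over 55% in size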
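Viability by CellTiter-Glo luminescence after 48 h compound exposure at 37C of HT-1080-NT cells (750/well, RPMI, 5% FBS). % activity scaled between DMSO wells and medium-only wells, then curve-fitted and categorized by curve class.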
Hits are given with their value; n = inactive; u = inconclusive; x = no result shown; ! = not active in a repeat; [ ] = another dose, or the depositor's remark. Rows were chosen to be rich in hits. Some 19% of all compounds tested hit in one or more screens of this group. Calls come from the whole dose curve; as a rule, active = well fitted curve in the direction sought with a large enough effect; inconclusive = small, poorly fitted or top-dose-only effect, or another doubt; inactive = no such curve, though single readings can be large; an effect the other way counts as inactive or inconclusive.

SMILES	TDP1 cell noCPT	KB-3-1 tox	HT1080 IDH1KD tx	DT40 TDP1 CPT	KB-V1 MDR tox	HT1080-NT tox
CC(=O)/C(=N/Nc1ccccc1)Sc1nnc(CCc2ccccc2)n1-c1ccccc1	18µM	n	n	12µM	23µM	n
CN(Cc1nccn1C)C(=O)CC1C(=O)NCCN1CC(c1ccccc1)c1ccccc1 (stereo unspecified)	n	n	n	n	n	n
COc1ccc(OC)c(-c2nc(CN3CCN(C(=O)c4ccco4)CC3)c(C)o2)c1	u	n	n	n	n	n
Cn1c2ccccc2c2nnc(SCCOc3ccccc3)nc21	u	u	x	u	n	x
COc1cccc(C(=O)/C=C/Nc2ccc(S(=O)(=O)Nc3nc(C)cc(C)n3)cc2)c1	n	n	n	n	n	n
O=C(/C=C/c1ccc2c(c1)OCO2)N1CCN(c2n[nH]c(=O)[nH]c2=O)CC1	n	n	n	n	n	n
OC1C=CSc2nc3ccccc3n21 (stereo unspecified)	15µM	n	n	13µM	n	n
COc1cccc(CNc2nc3cc(-c4cccc(Cl)c4)sc3c(=O)n2C)c1OC	u	15µM	n	u	8.2µM	n
CC(C)OCCCNC(=O)CCCn1c(SCC(N)=O)nc2c(sc3ccccc32)c1=O	n	x	x	u	x	x
COc1cccc(Cn2cccc(NC(=O)Nc3ccc(C#N)cc3)c2=O)c1	8.2µM	n	n	18µM	u	n
NC(=O)COC(=O)c1c2c(nc3ccccc13)CCC2	n	n	n	n	n	n
COc1ccccc1/C=C/C(=O)OC(C)CN1CCCCC1 (stereo unspecified)	n	n	n	n	n	n
COc1ccc(-c2noc(N3CCN(c4ccc(C)cc4)C(C)C3)n2)cc1OC (stereo unspecified)	16µM	n	x	u	u	x
O=C1CCCC/C1=C/Nc1ccc(C(=O)O)cc1	n	n	n	n	n	n
COCCC(=O)N1CCC(Oc2ccc(C(=O)NCCC3=CCCCC3)cc2)CC1	u	n	n	16.4µM	u	n
CCC(C)(C)n1nnnc1CN1CCN(C(c2ccccc2)c2ccccc2)CC1	21µM	n	n	u	u	u
O=C1CC[C@@H](O)CCN1CC[C@H](Sc1ccccc1)c1ccccc1	u	n	n	u	u	n
COc1ccc(C(=O)N2CCC[C@@]3(CCN(C)C3)C2)cc1	n	x	x	n	x	x
CC(C)C[C@@H](CN1CCC[C@H]1CN1C(=O)C(=O)NC[C@@H]1Cc1ccccc1)N1C[C@H](Cc2ccccc2)N(CCc2ccccc2)C(=O)C1=O	u	n	u	23µM	n	u
Cc1ccc(CN(C(=O)COc2ccc(C(C)(C)C)cc2)C2CCS(=O)(=O)C2)o1 (stereo unspecified)	21µM	x	x	u	x	x
COc1ccc(S(=O)(=O)c2c(Nc3ccc(F)cc3)sc(C(=O)c3ccc(C)cc3C)c2N)cc1	u	u	x	u	n	x
O=C(c1ccc2c(=O)n(-c3ccccc3)c(=S)[nH]c2c1)N1CCCCC1	6.5µM	7.3µM	n	6.5µM	u	n
OCc1nc2ccccc2n1CCCOc1ccc(Br)cc1	18µM	u	n	16µM	n	n
O=C(NC(=S)Nc1ccc(-c2ccc(CO)o2)cc1)c1cccs1	u	n	n	n	n	n
COc1ccc(C2=Nc3ccccc3NC(=O)C2N(CCc2cc(OC)cc(OC)c2)C(C)=O)cc1 (stereo unspecified)	u	n	n	23.1µM	n	n
SMILES	TDP1 cell noCPT	KB-3-1 tox	HT1080 IDH1KD tx	DT40 TDP1 CPT	KB-V1 MDR tox	HT1080-NT tox
COc1ccc(-c2cn3c(n2)sc2cc(C(=O)NCC(C)c4ccccc4)ccc23)cc1 (stereo unspecified)	5.8µM	x	x	u	x	x
O=C(c1ccc(Cl)cc1)N(c1ccccn1)C1CCCCC1	26µM	n	n	n	u	n
CC(C)(C)NC(=O)CSc1nc2ccccc2c(=O)[nH]1	n	n	n	n	n	n
COc1cccc(NC(=O)CSc2nc(-c3ccccc3)nc3c2Cc2cc(Cl)ccc2O3)c1	n	n	x	n	n	x
Cc1csc2nc(COC(=O)c3ccc(NC(=O)C(C)C)cc3)cc(=O)n12	25.9µM	x	x	18.4µM	x	x
O=C1NN=C(c2ccc(Cl)cc2)CC1c1cccc(Cl)c1 (stereo unspecified)	16.4µM	n	n[9.24 µM]	29.1µM	u	n
O=C(Nc1ccc(C(F)(F)F)cc1)c1cc(S(=O)(=O)NC2CCCCCC2)ccc1F	u	u	x	20.6µM	18.4µM	x
CC[C@]12c3[nH]c4cc(CCC(=O)N(C)C)ccc4c3CCN1C(=O)[C@@H](CC(=O)NCCC1=CCCCC1)C[C@@H]2C(=O)N1CCN(C(=O)c2ccco2)CC1	n	n	n	n	n	n
CN(CC(=O)Nc1ccc(Cl)c(C(F)(F)F)c1)C(=O)c1cc(-c2ccncc2)nc2ccccc12	18.4µM	u	n	u	u	n
COc1ccc(-c2nc3cc(F)ccc3cc2CN(C(=O)c2ccc3c(c2)OCO3)C2CC2)cc1	n	x	x	n	x	x
Oc1ccc(C2C[C@H]3CC[C@@H]2C3)cc1O (stereo partly specified)	u	n	u	12µM	n	u
Cc1cccc(C)c1-n1ncc(C(=O)O)c1C1CCN(C(=O)OC(C)(C)C)CC1	n	n	x	n	n	x
CCCCCCN1C[C@H](O)[C@@H](n2cc(-c3ccc(F)cc3)nn2)C[C@@H]1c1ccc(C)cc1	23.1µM	n	n	u	u	n
CN(C)S(=O)(=O)c1ccc(F)c(C(=O)Nc2ccccc2C(=O)NC2CC2)c1	u	n	n	n	n	n
CCOc1nc(NC(=O)NS(=O)(=O)Oc2cccc(Cl)c2)nc(-c2ccccc2)n1	n	0.0016µM!	n	n	n	n
Cc1noc(C)c1S(=O)(=O)NC(=O)C1(C)CCN1C(=O)Cc1ccc(-c2ccccc2)cc1 (stereo unspecified)	n	n	n	n	u	n
COc1ccc(CC(=O)NCCS(=O)(=O)N2CCN(c3ccc(F)cc3)CC2)cc1OC	u	n	n	u	n	n
CC1CN(CCOc2cccc(Oc3ccccc3)c2)CC(C)O1 (stereo unspecified)	u	n	n	u	n	n
COc1ccc(-n2nc(C(=O)NCC(=O)NC(C)C)c3ccccc3c2=O)cc1Cl	u	n	n	n	n	n
C=C1CC2C3CCC4=CC(=O)C=C[C@]4(C)[C@@]3(F)[C@@H](O)C[C@]2(C)[C@@]1(O)C(=O)COC(C)=O (stereo partly specified)	n	x	x	n	x	x
CCn1c(=O)c(=O)n(CC)c2cc(N3CCCCC3)c(NC(=O)c3ccc(OC)c(OC)c3)cc21	9.2µM	n	x	13µM	n	x
CN(C)CCCNS(=O)(=O)c1ccc(NC2CCCCCC2)c([N+](=O)[O-])c1	2.3µM	18µM	u	2.9µM	u	u
COc1ccc(S(=O)(=O)N2CCCCCC2)cc1C(=O)N(C)CC(=O)Nc1ccc(F)cc1	u	n	n	n	n	n
CC1CCN(c2ncnc3ccccc23)CC1	23µM	n	n	13µM	n	n
